Hits are enriched below; roughly 2.2% of the tested compounds scored in any of these assays.
TLR9-MyD88 inh = TLR9-MyD88 interaction inhibition. Q9NR96+Q99836. CHO BLA complementation TLR9-MyD88, CCF4 FRET ratio. inhibition, % at 4.98 µM. actives 0.21% (n = 340,000). AID 504734;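 active = inhibition above the mean over all tested compounds plus 3 SD, cut at about 21% in these data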;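 also: 0% = DMSO only wells and 100% = clavulanate BLA inhibitor control wells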
TMEM16A act = activators or potentiators of mouse TMEM16A chloride channel | HEK293 TMEM16A/YFP-H148Q/I152L, iodide quench fluorescence; stronger effect = lower value | B-score at 10 µM | actives 0.3% (n = 340,000) | AID 623877;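 active = fluorescence-ratio B-score plate-corrected deviation score at least 3 library SD below zero, with starting fluorescence score within 5 deviations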;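 also: channel opened by trigger with iodide after compound preincubation; score built on the fluorescence ratio of max minus min over baseline; more negative score means more quench and so TMEM16A activation or potentiation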
GRK2 aptamer HTS = blocks RNA aptamer binding to human GRK2; bead flow cytometry, FAM-aptamer displacement from GRK2; inhibition of aptamer binding, % at 10 µM; actives 0.59% (n = 330,000); AID 488847;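 active = inhibition of aptamer binding above 40%, roughly 3 SD of noise, on plates passing a quality check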;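 also: median bead fluorescence of bound FAM aptamer so fluorescent compounds give negative values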
ANO1 block = blocks the mouse calcium-activated chloride channel TMEM16A; Q8BHY3; HEK293 TMEM16A/YFP iodide influx fluorescence, ionomycin; normalized B-score (activity score, 25-100; higher = stronger inhibition) at 10 µM; actives 1.2% (n = 310,000);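 active = ratio plate-corrected score three or more library SD toward inhibition, starting fluorescence score within five deviations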;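 also: score derived from kinetic fluorescence span divided by baseline fluorescence per well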
NOD2 RIPK2 PPI = inhibitors of human NOD2-RIPK2 interaction | O43353 | actives 0.38% (n = 360,000) | inhibition, % at 4.98 µM | AID 624267 | CHO BLA complementation NOD2-RIPK2, CCF4 ratio; in the data active = inhibition above about 21%;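 also: 0% = vehicle only and 100% = reference blocker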
Target sequence (O43353 whole entry, looked up): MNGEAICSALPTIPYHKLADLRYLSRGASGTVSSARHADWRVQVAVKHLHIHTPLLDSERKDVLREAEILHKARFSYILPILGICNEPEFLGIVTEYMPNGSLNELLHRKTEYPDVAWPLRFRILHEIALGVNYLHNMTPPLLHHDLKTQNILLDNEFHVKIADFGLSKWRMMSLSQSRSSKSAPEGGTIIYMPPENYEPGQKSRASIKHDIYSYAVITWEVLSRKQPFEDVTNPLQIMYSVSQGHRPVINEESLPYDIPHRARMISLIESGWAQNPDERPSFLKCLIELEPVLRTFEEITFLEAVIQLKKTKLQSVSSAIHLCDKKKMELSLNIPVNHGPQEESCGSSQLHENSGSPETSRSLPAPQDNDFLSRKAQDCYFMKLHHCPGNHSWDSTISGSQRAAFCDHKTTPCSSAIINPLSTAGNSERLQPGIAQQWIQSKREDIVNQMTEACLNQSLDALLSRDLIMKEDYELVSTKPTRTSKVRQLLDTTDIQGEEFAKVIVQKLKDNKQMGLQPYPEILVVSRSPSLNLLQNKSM
TLR4-MyD88 BLA = inhibitors of human TLR4-MyD88 binding; HeLa CL3-4 TLR4/MyD88 BLA complementation, FRET ratio; inhibition, % at 8.4 µM; AID 861; actives 0.18% (n = 200,000); in the data active = inhibition above about 25%;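 also: 0% = vehicle and 100% = reference inhibitor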
Numbers without * were called inactive; i = inactive; · = no result given.

SMILES | TLR9-MyD88 inh | TMEM16A act | GRK2 aptamer HTS | ANO1 block | NOD2 RIPK2 PPI | TLR4-MyD88 BLA
COc1ccccc1OC(C)C(=O)Nc1nc(-c2ccc(S(=O)(=O)N3CCOCC3)cc2)cs1 (stereo unspecified) | 4 | i | 2 | i | -3 | -8
COc1ccc(-c2csc(NC(C)c3nc4cc(C(F)(F)F)ccc4n3CCOCCO)n2)cc1 (stereo unspecified) | -5 | i | · | 25* | 2 | ·
CCC1CCCCN1C(=O)CCS(=O)(=O)c1ccccc1 (stereo unspecified) | -4 | i | 2 | i | -10 | ·
CSCCCc1cn([C@@H](CO)C(=O)NCCCCCCCCCCC(=O)N2CCNCC2)nn1 | 2 | i | 0 | i | -6 | ·
FC(F)(F)Oc1ccc(NC(=S)Nc2ccc(OC(F)(F)F)cc2)cc1 | 9 | i | 0 | 25* | 2 | ·
CC(=O)c1cccc(NC(=O)/C=C/c2ccc(S(=O)(=O)N3CCOCC3)cc2)c1 | -9 | i | 96* | · | 4 | ·
N#C/C(=N\Nc1ccccc1)C(N)=S | -7 | -16* | 0 | i | -8 | ·
O=C(c1cccc(C(=O)N2CCN(c3ncccn3)CC2)c1)N1CCN(c2ncccn2)CC1 | 5 | i | 1 | i | -3 | -3
CCn1cc(/C=C(\NC(=O)c2ccc(OC)c(OC)c2)C(=O)NCCCN2CCOCC2)c2ccccc21 | -2 | -43* | · | · | 8 | ·
CC(=O)Oc1cccc(N2C(=O)c3ccc(C(=O)O)cc3C2=O)c1 | -7 | i | 0 | i | -1 | -4
COC(=O)C(C(=O)OC)C(C)C(C(=O)OC)C(=O)OC | -5 | -18* | 2 | i | 2 | 0
C(=N\Nc1nc(Nc2ccccc2)nc(N2CCOCC2)n1)/c1c[nH]c2ccccc12 | · | · | 3 | 25* | · | 11
C/C(=N\NC(=O)c1cc(O)cc(O)c1)c1ccc(NC(=O)Cc2ccccc2)cc1 | 8 | i | 52* | i | -9 | ·
COc1ccc(NC(=O)/C(Cl)=C(/Cl)S(=O)(=O)Cc2ccc(C)cc2)cn1 | 27* | i | · | · | 75* | 6
COc1ccc(-c2cc(C(=O)N3CCc4ccccc4C3)no2)cc1OC | -6 | -6.4* | 0 | i | 6 | -14
O=C(Cc1ccccc1)NCC(=O)N1CCC1 | 4 | i | 0 | i | -3 | ·
Cc1ccc(S(=O)(=O)N2[C@@H](c3cccc(Cl)c3)C(C(=O)O)=CC[C@H]2c2cccc(Cl)c2)cc1 | -2 | i | 0 | 100* | -20 | ·
CCCc1ccc2oc(C(=O)N(C)Cc3nccs3)c(C)c2c1 | 4 | i | 0 | i | 0 | ·
CCC(CC)C(=O)Oc1c(Sc2ccccc2[N+](=O)[O-])c(C)nn1C(C)(C)C | 3 | -10* | 0 | i | -1 | 9
CN1CCN(C(=O)C(=O)c2cn(CC(=O)N3CCOCC3)c3ccccc23)CC1 | -4 | · | · | · | -8 | ·
N#C/C(=N\Nc1ccc(Cl)cc1)C(N)=S | -3 | i | 1 | 100* | -8 | ·
COc1ccc(CCOC(=O)c2ccc(NC(=O)CC#N)cc2)cc1 | 2 | i | 1 | i | 1 | ·
O=C(Nc1ccnn1C1CCN(C(=O)c2cccc(C(F)(F)F)c2)CC1)C1CC1 | 4 | i | 1 | i | 6 | ·
Cc1ccc(N(C)S(=O)(=O)c2ccc(C)cc2)cc1 | 6 | i | 2 | i | 10 | -5
C[C@@H](C(=O)Nc1ccc2ccccc2c1)[C@@H]1C[C@@]1(C)[C@@H](NC(=O)c1cnccn1)c1ccccc1 | -2 | i | 5 | i | 0 | 1
SMILES | TLR9-MyD88 inh | TMEM16A act | GRK2 aptamer HTS | ANO1 block | NOD2 RIPK2 PPI | TLR4-MyD88 BLA
COCC(=O)Oc1c(Sc2ccccc2[N+](=O)[O-])c(C)nn1C(C)(C)C | -1 | i | 0 | i | 1 | -5
CC(C)(C)NC(=O)CN1CCC(O)(c2ccc3c(c2)OCO3)CC1 | 3 | -13* | 0 | i | -9 | 11
CC(C)(C)c1ccc(C(=O)Nc2sc3c(c2C(=O)O)CCC3)cc1 | -3 | i | 2 | 100* | -6 | 2
Cc1cc2nc(C)n(CCCNC(=O)Nc3cccc4ccccc34)c2cc1C | -12 | i | 0 | 25* | -1 | 9
COc1ccc(N2CCN(C(=O)CN3CCN(c4nc(-c5ccc(F)cc5)cs4)CC3)CC2)cc1 | 11 | i | 2 | 25* | -7 | 15
Cn1c(=O)c(C#N)c(-c2ccc(F)cc2)c2cc(C(=O)c3cc(Cl)cc(Cl)c3O)cnc21 | -3 | i | 1 | 100* | 4 | ·
O=C(Nc1nnc(-c2ccccc2Cl)o1)c1ccco1 | 4 | i | 0 | i | -3 | -4
CCOC(=O)c1ccc(NC(=S)N2CCSC2c2ccc(Cl)cc2)cc1 (stereo unspecified) | 3 | -7.7* | 0 | 100* | 1 | -4
CC(C)N(C(=O)c1nn(C)c2c1CSc1ccccc1-2)C1CCCCC1 | -9 | i | 6 | 25* | -12 | ·
CC(C)(C)c1ccc(C(=O)NCCC(=O)N2CCN(c3ncccn3)CC2)cc1 | -54 | i | 0 | 100* | -3 | -12
CCCN(CC(=O)Nc1ccccc1OC)C(=O)c1ccc(S(=O)(=O)NCc2ccco2)cc1 | -2 | -45* | 0 | · | -13 | ·
O=C(COC(=O)c1ccccc1Br)NCc1ccccc1 | -4 | i | 0 | i | -5 | 3
Brc1ccc(-c2csc3ncnc(-n4nnc5ccccc54)c23)cc1 | -6 | i | 1 | i | 4 | 6
O=C(C1Cc2ccccc2CN1C(=O)c1ccccc1)N1CCN(c2ccccc2)CC1 (stereo unspecified) | -6 | i | 31 | i | -2 | ·
CCc1cccc(CC)c1NC(=O)COC(=O)c1cccc(-c2ccc(OC(C)=O)cc2)c1 | -2 | i | 100* | i | 1 | -19
Cc1cc(-c2ccc(S(=O)(=O)N(C)c3ccc(C)c(C)c3)s2)on1 | 2 | i | 0 | i | 11 | ·
CC(NC(=O)c1ccncc1)C(c1cccs1)N1CCOCC1 (stereo unspecified) | -9 | i | 0 | i | 0 | -2
Cn1c(=O)c2cc(NC(=O)NCCc3ccccc3)ccc2n1Cc1ccc(F)cc1 | · | · | · | · | -8 | ·
O=C(NNC(=S)NC(=O)C12CC3CC(CC(C3)C1)C2)c1ccncc1 | -2 | i | 0 | 25* | 5 | -5
CC(NC(=O)Cn1ncc(Cl)c(Cl)c1=O)C12CC3CC(CC(C3)C1)C2 (stereo unspecified) | 23* | i | 2 | 100* | 66* | 21
CC(C)c1cn(CC[C@@H]2CC[C@@H](NC(=O)C3CCCCC3)[C@@H](CO)O2)nn1 | · | · | · | · | -4 | ·
COc1ccc(N(CC(O)Cn2c3ccccc3c3ccccc32)S(=O)(=O)c2ccccc2)cc1 (stereo unspecified) | -1 | -4.8* | 0 | i | 3 | 0
CCSc1nnc(NC(=O)c2ccc(Br)s2)s1 | -2 | i | 0 | i | 9 | -3
Cc1ccc(-c2cc(C(=O)N/N=C/c3ccc(Cl)cc3)n[nH]2)o1 | -5 | i | 0 | i | 6 | ·

Assay outcomes (PubChem BioAssay)
